The values that follow come from ChEMBL document CHEMBL1961873, “Compounds: GSK PKIS; Assays: Nanosyn kinase panel” (2012).

As usually defined, the inhibition is the relative decrease from the control value, in per cent.

SMILES strings stand for the structures.

For test [1], the target named is Ribosomal protein S6 kinase alpha-6 (Homo sapiens) (UniProt Q9UK32). The following applies: at 1 µM.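 Note: each value is a mean inhibition of RSK4 from a GSK PKIS panel screen.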
In test [2] the target is T1, Serine/threonine-protein kinase Sgk1 (Homo sapiens) (UniProt O00141).
T1 sequence (whole entry): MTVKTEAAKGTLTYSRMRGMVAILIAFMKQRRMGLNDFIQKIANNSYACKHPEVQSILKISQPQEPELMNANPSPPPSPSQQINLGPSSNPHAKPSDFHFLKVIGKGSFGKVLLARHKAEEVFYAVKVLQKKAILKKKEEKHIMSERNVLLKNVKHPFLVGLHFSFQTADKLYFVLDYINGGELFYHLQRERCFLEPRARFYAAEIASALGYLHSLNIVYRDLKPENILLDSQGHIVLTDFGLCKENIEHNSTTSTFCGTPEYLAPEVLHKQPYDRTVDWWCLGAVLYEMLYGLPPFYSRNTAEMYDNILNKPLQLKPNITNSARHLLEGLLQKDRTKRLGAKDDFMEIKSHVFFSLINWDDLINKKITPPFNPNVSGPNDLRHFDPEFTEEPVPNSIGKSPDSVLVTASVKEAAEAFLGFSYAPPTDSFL
Particulars: at 0.1 µM.

Test [3] has as its target T1, Serine/threonine-protein kinase Sgk1 (Homo sapiens). The following applies: at 1 µM.
For test [4], the target named is T2, Serine/threonine-protein kinase Sgk2 (Homo sapiens) (UniProt Q9HBY8).
T2 sequence (whole entry): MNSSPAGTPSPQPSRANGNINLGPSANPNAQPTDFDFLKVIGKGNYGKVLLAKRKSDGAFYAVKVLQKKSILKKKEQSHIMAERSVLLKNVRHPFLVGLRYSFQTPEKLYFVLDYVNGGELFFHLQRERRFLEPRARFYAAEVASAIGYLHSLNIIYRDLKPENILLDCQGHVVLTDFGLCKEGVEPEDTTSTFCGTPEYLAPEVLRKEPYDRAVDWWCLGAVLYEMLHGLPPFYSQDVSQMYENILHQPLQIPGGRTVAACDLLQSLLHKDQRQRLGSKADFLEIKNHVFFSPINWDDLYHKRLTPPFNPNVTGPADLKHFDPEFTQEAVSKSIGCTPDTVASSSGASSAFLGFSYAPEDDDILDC
Particulars: at 0.1 µM.

Test [5] addresses T2, Serine/threonine-protein kinase Sgk2 (Homo sapiens). Particulars: at 1 µM.
The target of test [6] is T3, Serine/threonine-protein kinase Sgk3 (Homo sapiens) (UniProt Q96BR1).
T3 sequence (whole entry): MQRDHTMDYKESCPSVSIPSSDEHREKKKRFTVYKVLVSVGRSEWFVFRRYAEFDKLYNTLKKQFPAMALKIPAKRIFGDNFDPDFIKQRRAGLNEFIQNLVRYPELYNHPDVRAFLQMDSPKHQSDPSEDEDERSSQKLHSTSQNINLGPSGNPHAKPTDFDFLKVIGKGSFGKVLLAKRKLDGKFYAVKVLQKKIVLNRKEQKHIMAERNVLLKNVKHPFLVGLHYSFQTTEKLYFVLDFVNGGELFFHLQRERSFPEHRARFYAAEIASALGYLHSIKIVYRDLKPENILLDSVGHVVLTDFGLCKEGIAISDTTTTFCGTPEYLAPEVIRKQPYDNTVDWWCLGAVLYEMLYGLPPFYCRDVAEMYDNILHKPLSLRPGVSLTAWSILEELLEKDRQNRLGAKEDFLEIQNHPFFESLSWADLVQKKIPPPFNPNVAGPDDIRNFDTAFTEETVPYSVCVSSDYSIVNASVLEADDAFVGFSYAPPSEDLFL
Particulars: at 0.1 µM.

For test [7], the target named is T3, Serine/threonine-protein kinase Sgk3 (Homo sapiens). Particulars: at 1 µM.
For test [8], the target named is 5'-AMP-activated protein kinase catalytic subunit alpha-1 (Homo sapiens) (UniProt Q13131). The following applies: at 0.1 µM.
Chain of 5'-AMP-activated protein kinase catalytic subunit alpha-1 (Homo sapiens) (Q13131 whole entry, looked up): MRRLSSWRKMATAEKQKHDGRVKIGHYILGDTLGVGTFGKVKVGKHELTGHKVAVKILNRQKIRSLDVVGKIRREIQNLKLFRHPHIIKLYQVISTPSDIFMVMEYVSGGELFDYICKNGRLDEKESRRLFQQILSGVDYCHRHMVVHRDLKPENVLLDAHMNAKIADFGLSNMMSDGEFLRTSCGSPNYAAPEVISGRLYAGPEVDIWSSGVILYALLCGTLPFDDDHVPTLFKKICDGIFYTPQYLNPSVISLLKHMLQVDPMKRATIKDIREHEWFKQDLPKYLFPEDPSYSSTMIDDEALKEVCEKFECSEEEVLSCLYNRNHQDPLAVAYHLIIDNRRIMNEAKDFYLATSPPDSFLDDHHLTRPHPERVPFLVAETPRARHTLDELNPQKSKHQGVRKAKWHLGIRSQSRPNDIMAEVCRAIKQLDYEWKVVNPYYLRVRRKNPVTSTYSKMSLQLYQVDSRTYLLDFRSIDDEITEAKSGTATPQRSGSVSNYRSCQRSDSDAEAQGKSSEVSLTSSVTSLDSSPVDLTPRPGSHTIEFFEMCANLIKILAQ
Test [9] shares this target. The following applies: at 1 µM.
The target of test [10] is 5'-AMP-activated protein kinase catalytic subunit alpha-2 (Homo sapiens) (UniProt P54646). The following applies: at 0.1 µM.
Chain of 5'-AMP-activated protein kinase catalytic subunit alpha-2 (Homo sapiens) (P54646 whole entry, looked up): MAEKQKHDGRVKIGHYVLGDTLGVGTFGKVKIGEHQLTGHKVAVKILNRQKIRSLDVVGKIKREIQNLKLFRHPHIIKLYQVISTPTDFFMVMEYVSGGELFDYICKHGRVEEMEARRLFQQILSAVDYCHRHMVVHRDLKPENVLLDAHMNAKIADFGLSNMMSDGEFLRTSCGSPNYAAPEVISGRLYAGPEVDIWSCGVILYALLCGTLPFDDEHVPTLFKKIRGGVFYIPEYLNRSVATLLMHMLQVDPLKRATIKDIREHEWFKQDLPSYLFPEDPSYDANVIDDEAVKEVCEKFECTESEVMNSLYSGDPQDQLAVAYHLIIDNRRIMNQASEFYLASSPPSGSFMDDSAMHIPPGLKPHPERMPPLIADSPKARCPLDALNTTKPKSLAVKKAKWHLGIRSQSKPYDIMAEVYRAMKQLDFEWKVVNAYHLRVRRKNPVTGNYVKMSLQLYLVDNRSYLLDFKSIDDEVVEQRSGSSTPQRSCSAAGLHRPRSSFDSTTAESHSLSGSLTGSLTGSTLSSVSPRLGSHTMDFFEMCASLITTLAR
Test [11] has the same target. Particulars: at 1 µM.
Test [12] has as its target T4, NUAK family SNF1-like kinase 1 (Homo sapiens) (UniProt O60285).
T4 sequence (whole entry): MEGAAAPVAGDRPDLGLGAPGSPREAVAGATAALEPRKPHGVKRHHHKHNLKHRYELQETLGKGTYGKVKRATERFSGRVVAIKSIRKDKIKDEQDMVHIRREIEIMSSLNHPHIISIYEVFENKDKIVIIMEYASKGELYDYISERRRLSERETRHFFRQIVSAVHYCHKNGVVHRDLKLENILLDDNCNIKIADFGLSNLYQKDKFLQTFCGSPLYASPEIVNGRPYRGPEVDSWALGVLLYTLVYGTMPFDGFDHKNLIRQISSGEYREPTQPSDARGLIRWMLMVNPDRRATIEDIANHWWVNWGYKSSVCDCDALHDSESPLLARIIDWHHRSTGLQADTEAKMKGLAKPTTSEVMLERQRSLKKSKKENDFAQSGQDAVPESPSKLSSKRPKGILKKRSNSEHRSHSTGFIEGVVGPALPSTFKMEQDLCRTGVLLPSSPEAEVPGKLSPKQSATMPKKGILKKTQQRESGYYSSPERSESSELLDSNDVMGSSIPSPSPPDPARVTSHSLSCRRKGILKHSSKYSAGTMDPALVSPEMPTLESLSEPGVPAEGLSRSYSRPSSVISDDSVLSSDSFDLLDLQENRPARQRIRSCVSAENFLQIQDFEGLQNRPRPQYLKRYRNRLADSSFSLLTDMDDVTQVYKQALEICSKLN
Particulars: at 0.1 µM.

The target of test [13] is T4, NUAK family SNF1-like kinase 1 (Homo sapiens). Particulars: at 1 µM.
In test [14] the target is T5, Serine/threonine-protein kinase BRSK1 (Homo sapiens) (UniProt Q8TDC3).
T5 sequence (whole entry): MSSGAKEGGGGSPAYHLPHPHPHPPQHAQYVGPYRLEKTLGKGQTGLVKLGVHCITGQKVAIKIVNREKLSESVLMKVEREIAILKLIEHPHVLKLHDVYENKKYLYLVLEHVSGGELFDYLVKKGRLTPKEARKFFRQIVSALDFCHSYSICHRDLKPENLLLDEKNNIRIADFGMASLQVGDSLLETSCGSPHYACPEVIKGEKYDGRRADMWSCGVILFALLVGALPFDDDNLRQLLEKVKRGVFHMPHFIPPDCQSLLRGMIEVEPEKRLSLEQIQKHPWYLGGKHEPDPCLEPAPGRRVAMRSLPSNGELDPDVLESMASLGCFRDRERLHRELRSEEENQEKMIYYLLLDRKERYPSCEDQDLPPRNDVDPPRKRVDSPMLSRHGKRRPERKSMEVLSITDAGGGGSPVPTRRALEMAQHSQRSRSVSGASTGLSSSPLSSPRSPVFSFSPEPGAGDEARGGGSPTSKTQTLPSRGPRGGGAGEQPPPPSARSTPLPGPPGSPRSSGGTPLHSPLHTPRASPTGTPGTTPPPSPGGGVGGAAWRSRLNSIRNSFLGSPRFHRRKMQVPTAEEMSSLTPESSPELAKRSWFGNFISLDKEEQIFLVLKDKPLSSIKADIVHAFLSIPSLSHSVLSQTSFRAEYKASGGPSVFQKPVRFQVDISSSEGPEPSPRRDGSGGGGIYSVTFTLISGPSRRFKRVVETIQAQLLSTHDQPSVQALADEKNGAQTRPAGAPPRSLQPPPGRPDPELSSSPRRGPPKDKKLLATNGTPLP
Particulars: at 0.1 µM.

For test [15], the target named is T5, Serine/threonine-protein kinase BRSK1 (Homo sapiens). Particulars: at 1 µM.
The target in test [16] is T6, Serine/threonine-protein kinase BRSK2 (Homo sapiens) (UniProt Q8IWQ3).
T6 sequence (whole entry): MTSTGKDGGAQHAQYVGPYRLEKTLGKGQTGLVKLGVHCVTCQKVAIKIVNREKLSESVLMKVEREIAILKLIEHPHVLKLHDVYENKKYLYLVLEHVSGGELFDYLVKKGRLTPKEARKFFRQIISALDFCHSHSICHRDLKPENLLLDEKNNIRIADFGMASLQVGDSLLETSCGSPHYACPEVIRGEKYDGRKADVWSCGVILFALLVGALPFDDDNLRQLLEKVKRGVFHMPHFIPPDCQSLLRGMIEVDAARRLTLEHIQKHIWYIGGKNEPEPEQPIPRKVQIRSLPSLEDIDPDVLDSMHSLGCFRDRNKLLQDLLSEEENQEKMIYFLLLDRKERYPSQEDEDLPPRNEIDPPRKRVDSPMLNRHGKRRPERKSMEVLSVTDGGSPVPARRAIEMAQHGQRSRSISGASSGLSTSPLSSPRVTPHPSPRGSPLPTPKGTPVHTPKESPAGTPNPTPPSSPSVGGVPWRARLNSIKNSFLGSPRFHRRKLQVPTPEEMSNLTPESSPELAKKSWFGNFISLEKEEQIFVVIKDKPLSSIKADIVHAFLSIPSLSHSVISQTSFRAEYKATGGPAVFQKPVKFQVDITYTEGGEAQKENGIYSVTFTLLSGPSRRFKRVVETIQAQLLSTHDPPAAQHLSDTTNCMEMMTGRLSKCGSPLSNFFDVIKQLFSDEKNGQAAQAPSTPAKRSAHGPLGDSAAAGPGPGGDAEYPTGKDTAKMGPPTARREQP
Particulars: at 0.1 µM.

The target in test [17] is T6, Serine/threonine-protein kinase BRSK2 (Homo sapiens). The following applies: at 1 µM.
Test [18] addresses Calcium/calmodulin-dependent protein kinase type 1D (Homo sapiens) (UniProt Q8IU85). Particulars: at 0.1 µM.
For test [19] the target is unchanged. Particulars: at 1 µM.
Test [20] concerns the target Calcium/calmodulin-dependent protein kinase type II subunit alpha (Homo sapiens) (UniProt Q9UQM7). Particulars: at 0.1 µM.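 Note: reported values are averages (mean inhibition of CAMK2A).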

Chain of Calcium/calmodulin-dependent protein kinase type 1D (Homo sapiens) (Q8IU85 whole entry, looked up): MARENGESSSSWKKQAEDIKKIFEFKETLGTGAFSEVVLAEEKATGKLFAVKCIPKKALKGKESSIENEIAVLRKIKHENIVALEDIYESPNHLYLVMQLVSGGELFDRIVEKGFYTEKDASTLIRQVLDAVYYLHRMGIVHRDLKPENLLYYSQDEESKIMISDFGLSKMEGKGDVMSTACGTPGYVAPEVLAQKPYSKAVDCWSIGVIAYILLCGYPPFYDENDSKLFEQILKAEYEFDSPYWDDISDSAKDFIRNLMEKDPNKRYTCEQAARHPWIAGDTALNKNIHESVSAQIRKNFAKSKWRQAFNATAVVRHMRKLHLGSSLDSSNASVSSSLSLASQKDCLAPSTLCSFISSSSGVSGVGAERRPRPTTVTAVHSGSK
Chain of Calcium/calmodulin-dependent protein kinase type II subunit alpha (Homo sapiens) (Q9UQM7 whole entry): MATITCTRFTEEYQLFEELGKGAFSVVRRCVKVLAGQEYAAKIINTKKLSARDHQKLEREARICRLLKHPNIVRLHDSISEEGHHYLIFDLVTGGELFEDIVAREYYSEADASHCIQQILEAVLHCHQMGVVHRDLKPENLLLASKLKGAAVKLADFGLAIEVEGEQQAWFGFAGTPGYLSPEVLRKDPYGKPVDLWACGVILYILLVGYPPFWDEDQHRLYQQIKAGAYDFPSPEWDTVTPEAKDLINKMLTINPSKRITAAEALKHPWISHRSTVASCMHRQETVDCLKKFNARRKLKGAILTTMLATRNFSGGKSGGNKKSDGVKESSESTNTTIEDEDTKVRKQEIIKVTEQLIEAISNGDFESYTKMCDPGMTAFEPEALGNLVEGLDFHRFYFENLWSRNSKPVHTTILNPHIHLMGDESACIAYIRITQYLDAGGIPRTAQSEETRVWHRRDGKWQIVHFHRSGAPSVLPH
Chain of Ribosomal protein S6 kinase alpha-6 (Homo sapiens) (Q9UK32 whole entry): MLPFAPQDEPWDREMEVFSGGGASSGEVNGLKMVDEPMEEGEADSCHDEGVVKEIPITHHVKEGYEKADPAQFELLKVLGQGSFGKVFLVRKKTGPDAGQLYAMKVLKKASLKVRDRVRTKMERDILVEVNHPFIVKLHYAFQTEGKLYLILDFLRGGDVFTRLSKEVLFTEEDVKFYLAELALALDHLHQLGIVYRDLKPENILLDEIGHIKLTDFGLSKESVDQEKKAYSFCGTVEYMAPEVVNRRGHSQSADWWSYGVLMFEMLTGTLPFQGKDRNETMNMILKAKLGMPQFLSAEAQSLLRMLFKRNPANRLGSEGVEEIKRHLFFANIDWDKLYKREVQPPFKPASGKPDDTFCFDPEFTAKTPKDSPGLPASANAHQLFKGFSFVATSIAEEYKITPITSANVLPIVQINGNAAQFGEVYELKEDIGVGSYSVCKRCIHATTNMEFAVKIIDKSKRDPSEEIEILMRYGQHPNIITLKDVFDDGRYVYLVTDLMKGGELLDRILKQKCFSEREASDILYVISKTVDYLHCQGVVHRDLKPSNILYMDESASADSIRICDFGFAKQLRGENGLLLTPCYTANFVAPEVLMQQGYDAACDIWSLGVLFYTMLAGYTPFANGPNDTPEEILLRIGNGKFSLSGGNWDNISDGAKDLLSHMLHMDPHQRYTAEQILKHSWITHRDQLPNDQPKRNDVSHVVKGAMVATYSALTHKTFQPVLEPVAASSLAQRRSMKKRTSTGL

In the case of `CC(=O)NCc1cccc(C#Cc2cncnc2Nc2ccc(OCc3cccc(F)c3)c(Cl)c2)c1`, the inhibition in test [1] was 1.01%; in test [2] it was 0.94%; in [3], 0.99%; in test [4], 4.36%; in test [5] it was -2.04%; in test [6], -1.07%. Moreover, the inhibition in [7] was determined as 1.92%; in test [8], 1.28%; in test [9], 3.03%; in [10] it was 2.22%; in test [11], 3.37%; in test [12] it was 3.47%. Besides, the inhibition in [13] was 1.8%; in test [14], 1.85%; in [15] it was 3.55%; in [16], 1.29%; in test [17], 5.12%; in test [18] it was 0.67%. Further, the figures for the inhibition in test [19] and in [20] were 2.08% and 24.7%, respectively.
As to `CCN1CCC(CC(=O)Nc2n[nH]c3nnc(-c4cccc(F)c4F)cc23)CC1`, the inhibition in test [1] is 1.38%; in [2] it was 0.53%; in test [3], 0.29%; in test [4] it was -3.94%; in test [5] it was 1.93%; in test [6] it was 0.82%. Also, the inhibition was 4.18% in test [7]; 2.47% in test [8]; 3.36% in [9]; 2.36% in test [10]; 5.17% in test [11]; -1.66% in [12]. Further, the inhibition is 1.56% in [13]; -0.52% in test [14]; 3.84% in [15]; 2.07% in test [16]; -0.1% in test [17]; 1.6% in test [18]. For the same compound, the inhibition in test [19] is -1.42%; in [20], 3.17%.
Take `Fc1ccc(-c2nn3ccccc3c2-c2ccncc2)cc1`: the inhibition in test [1] worked out at 2.09%; in test [2], 0.19%; in test [3], 3.23%; in test [4], 3.79%; in test [5] it was 3.17%; in [6], 3.25%. The inhibition is 5.79% in test [7]; 1.13% in test [8]; -0.08% in [9]; 1.39% in [10]; 2.49% in [11]; -0.02% in test [12]. Moreover, the inhibition in test [13] came to 1.09%; in test [14] it was 0.59%; in test [15], 1.1%; in test [16], 1.69%; in test [17] it was 0.78%; in [18], 0.87%. Also, the figures for the inhibition in [19] and in test [20] were 1.9% and 3.85%, respectively.
